According to PubChem BioAssay (EPA / NIEHS):
More than one record can exist for a structure, and the calls need not agree. The source made the active and inactive calls. How the source made its calls: active means hit-call score of the fitted dose curve at least 0.9, where 1 is the maximum; inactive means score below 0.9.

Legend:
[1] = read-out: TIMP metallopeptidase inhibitor 2 (TIMP2), TIMP2 (gene 7077); test: BSK_KF3CT_TIMP2: BioMAP Diversity Plus: KF3CT Assay for TIMP metallopeptidase inhibitor 2 (TIMP2) Biomarker Activity (AID 2283071); conditions: primary human keratinocytes with fibroblasts; actives raise or lower the signal
Method in brief: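 Cells: human keratinocytes co-cultured with foreskin fibroblasts. Treat with chemical, 24 h. Measure TIMP-2 by ELISA; fit curves bidirectionally vs DMSO baseline.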

[2] = read-out: Transforming growth factor beta 1 (TGFb1), TGFB1 (gene 7040); test: BSK_KF3CT_TGFb1: BioMAP Diversity Plus: KF3CT Assay for Transforming growth factor beta 1 (TGFb1) Biomarker Activity (AID 2283072); conditions: primary human keratinocytes with fibroblasts; actives raise or lower the signal
Method in brief: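 Primary human skin cells (keratinocytes, foreskin fibroblasts) were co-cultured, exposed to test chemical and sampled at 24 h. TGF-b1 levels were measured by ELISA and fitted bidirectionally relative to DMSO.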

[3] = read-out: C-C motif chemokine 2 (Homo sapiens) (UniProt P13500); test: BSK_KF3CT_MCP1: BioMAP Diversity Plus: KF3CT Assay for Monocyte Chemoattractant Protein 1 (MCP1/CCL2) Biomarker Activity (AID 2283073); conditions: primary human keratinocytes with fibroblasts; actives raise or lower the signal
Method in brief: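 ELISA read-out of MCP-1, 24 h post-dose, in primary human skin keratinocytes co-cultured with fibroblasts. Parallel SRB staining monitors cytotoxicity; changes fitted both directions relative to DMSO.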

[4] = read-out: Matrix Metallopeptidase 9 (MMP9), MMP9 (gene 4318); test: BSK_KF3CT_MMP9: BioMAP Diversity Plus: KF3CT Assay for Matrix Metallopeptidase 9 (MMP9) Biomarker Activity (AID 2283074); conditions: primary human keratinocytes with fibroblasts; actives raise or lower the signal;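 on AC50: MMP9 protein level quantified by ELISA in the co-culture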
Method in brief: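 Human keratinocyte and foreskin fibroblast co-culture exposed to chemicals for 24 h; MMP9 biomarker measured by ELISA, bidirectional fitting relative to DMSO; cytotoxicity tracked by SRB total protein staining in parallel cultures.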

[5] = read-out: urokinase plasminogen activator (uPA), PLAU (gene 5328); test: BSK_KF3CT_uPA: BioMAP Diversity Plus: KF3CT Assay for urokinase plasminogen activator (uPA) Biomarker Activity (AID 2283075); conditions: primary human keratinocytes with fibroblasts; actives raise or lower the signal
Method in brief: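 Primary human keratinocyte/foreskin fibroblast co-culture exposed to chemical; uPA measured by ELISA at 24 h. Bidirectional fit versus DMSO, with parallel SRB total-protein staining for cytotoxicity.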

CD40, CD40 (gene 958) [6] = test: BSK_LPS_CD40: BioMAP Diversity Plus: LPS Assay for CD40 Biomarker Activity (AID 2283076); conditions: primary human HUVEC with PBMC; actives raise or lower the signal
Method in brief: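 In the LPS system of human endothelial cells with peripheral blood mononuclear cells, CD40 levels were read by ELISA 24 h post-treatment. Signal changes in either direction were fitted against the DMSO baseline, with parallel SRB protein staining.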

[7] = read-out: E-selectin (Homo sapiens) (UniProt P16581); test: BSK_LPS_Eselectin: BioMAP Diversity Plus: LPS Assay for Eselectin Biomarker Activity (AID 2283077); conditions: primary human HUVEC with PBMC; actives raise or lower the signal
Method in brief: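 E-selectin ELISA on LPS-stimulated endothelial cell/PBMC co-cultures, read 24 h post-treatment; gains and losses fitted against DMSO. Parallel SRB staining (0.1% SRB after 10% TCA fixation, 560 nm) flags overt cytotoxicity.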

[8] = BSK_LPS_SRB: Viability Assessment in the BioMAP Diversity Plus: LPS Assay (AID 2283079); conditions: primary human HUVEC with PBMC;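 further: total protein by sulforhodamine B absorbance as a cytotoxicity measure; measured one day after compound addition; fitted in both directions against DMSO so loss or gain of signal counts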
Method in brief: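 SRB viability endpoint: cells fixed with 10% TCA, stained with 0.1% SRB, read at 560 nm, 24 h post-dose. HUVEC/PBMC co-culture; signal change in either direction scored relative to DMSO.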

[9] = read-out: Interleukin-1 alpha (IL1a), IL1A (gene 3552); test: BSK_LPS_IL1a: BioMAP Diversity Plus: LPS Assay for Interleukin-1 alpha (IL1a) Biomarker Activity (AID 2283080); conditions: primary human HUVEC with PBMC; actives raise or lower the signal
Method in brief: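 Readout is IL-1a level by ELISA, 24 h post-dose, fitted as gain or loss relative to DMSO. System: LPS-activated human primary co-culture of vascular endothelium and peripheral blood mononuclear cells, with parallel SRB total-protein cytotoxicity.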

[10] = read-out: Monocyte Chemoattractant Protein-1 (MCP1), CCL2 (gene 6347); test: BSK_LPS_MCP1: BioMAP Diversity Plus: LPS Assay for Monocyte Chemoattractant Protein-1 (MCP1) Biomarker Activity (AID 2283081); conditions: primary human HUVEC with PBMC; actives raise or lower the signal;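 on AC50: secreted MCP-1 protein quantified by ELISA in culture supernatant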
Method in brief: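 Secreted MCP-1 read by ELISA at 24 h post-dosing in an LPS-activated co-culture of endothelial cells with peripheral blood mononuclear cells. Fits run in both directions, DMSO as baseline; parallel SRB staining tracks overt cytotoxicity.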

[11] = BSK_LPS_PGE2: BioMAP Diversity Plus: LPS Assay for Prostaglandin E2 (PGE2) Biomarker Activity (AID 2283082); conditions: primary human HUVEC with PBMC; actives raise or lower the signal;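 on AC50: secreted prostaglandin E2 measured by ELISA in LPS-stimulated co-culture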
Method in brief: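 LPS-activated HUVEC/PBMC co-culture; cmpd dosed, 24 h; PGE2 by ELISA; bidirectional fit vs DMSO; SRB (0.1%, TCA-fixed, 560 nm) in parallel plates for overt cytotox.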

[12] = read-out: Macrophage colony-stimulating factor (MCSF), CSF1 (gene 1435); test: BSK_LPS_MCSF: BioMAP Diversity Plus: LPS Assay for Macrophage colony-stimulating factor (MCSF) Biomarker Activity (AID 2283083); conditions: primary human HUVEC with PBMC; actives raise or lower the signal
Method in brief: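 Bidirectional fitting against DMSO was applied to M-CSF levels read by ELISA at 24 h post-dose. The system pairs human umbilical vein endothelium with peripheral blood mononuclear cells; parallel SRB staining tracked cytotoxicity.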

[13] = read-out: Tissue Factor, F3 (gene 2152); test: BSK_LPS_TissueFactor: BioMAP Diversity Plus: LPS Assay for Tissue Factor Biomarker Activity (AID 2283084); conditions: primary human HUVEC with PBMC; actives raise or lower the signal
Method in brief: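 Compound was added to an endothelial cell/PBMC co-culture, and after 24 h tissue factor (CD142) was read by ELISA. Gain or loss of signal was fitted against a DMSO baseline, and parallel SRB staining (560 nm) tracked overt cytotoxicity.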

[14] = read-out: Tumor necrosis factor (Homo sapiens) (UniProt P01375); test: BSK_LPS_TNFa: BioMAP Diversity Plus: LPS Assay for Tumour Necrosis Factor alpha (TNFa) Biomarker Activity (AID 2283085); conditions: primary human HUVEC with PBMC; actives raise or lower the signal
Method in brief: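 Read-out is ELISA of TNFa in primary human endothelial cell–PBMC co-cultures at 24 h after compound. Activity in either direction was fitted against DMSO.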

[15] = read-out: Vascular cell adhesion molecule 1 (VCAM1), VCAM1 (gene 7412); test: BSK_LPS_VCAM1: BioMAP Diversity Plus: LPS Assay for Vascular cell adhesion molecule 1 (VCAM1) Biomarker Activity (AID 2283086); conditions: primary human HUVEC with PBMC; actives raise or lower the signal
Method in brief: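 HUVEC + PBMC co-culture, LPS system; compound 24 h; VCAM-1 by ELISA; bidirectional fit vs DMSO control; parallel SRB (0.1%, TCA-fixed, 560 nm) for cytotoxicity.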

CD38, CD38 (gene 952) = test: BSK_SAg_CD38: BioMAP Diversity Plus: SAg Assay for CD38 Biomarker Activity (AID 2283087); conditions: primary human HUVEC with PBMC; actives raise or lower the signal
Method in brief: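 Human HUVEC plus PBMC co-culture stimulated with superantigen; CD38 measured by ELISA 24 h after chemical dosing. Fluorescence read-out, bidirectional fit against DMSO; cytotoxicity tracked in parallel by SRB and Alamar Blue.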

CD40, CD40 (gene 958) [16] = test: BSK_SAg_CD40: BioMAP Diversity Plus: SAg Assay for CD40 Biomarker Activity (AID 2283088); conditions: primary human HUVEC with PBMC; actives raise or lower the signal
Method in brief: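 CD40 is measured by fluorescence ELISA in an endothelial/PBMC primary human co-culture at 24 h post-dose. Fitting is bidirectional, DMSO baseline. Parallel SRB staining (560 nm) flags cytotoxicity.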

CD69, CD69 (gene 969) = test: BSK_SAg_CD69: BioMAP Diversity Plus: SAg Assay for CD69 Biomarker Activity (AID 2283089); conditions: primary human HUVEC with PBMC; actives raise or lower the signal;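 on AC50: cell surface CD69 protein quantified by ELISA with fluorescence detection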
Method in brief: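 ELISA, fluorescence read-out: CD69 on human umbilical vein endothelial cell + PBMC co-culture, 24 h post-dosing. Gain or loss of signal fitted bidirectionally against DMSO baseline.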

[17] = read-out: Monocyte Chemoattractant Protein-1 (MCP1), CCL2 (gene 6347); test: BSK_SAg_MCP1: BioMAP Diversity Plus: SAg Assay for Monocyte Chemoattractant Protein-1 (MCP1) Biomarker Activity (AID 2283090); conditions: primary human HUVEC with PBMC; actives raise or lower the signal
Method in brief: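 MCP-1 levels in the endothelial–PBMC SAg co-culture were quantified by ELISA at 24 h post-dosing; both increases and decreases versus DMSO scored. Cytotoxicity monitored by SRB total protein in parallel cultures.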

[18] = read-out: Interleukin-8 (IL8), CXCL8 (gene 3576); test: BSK_LPS_IL8: BioMAP Diversity Plus: LPS Assay for Interleukin-8 (IL8) Biomarker Activity (AID 2283078); conditions: primary human HUVEC with PBMC; actives raise or lower the signal
Method in brief: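 ELISA read-out of IL-8 after 24 h chemical treatment of LPS-activated endothelial/PBMC human primary co-cultures. Changes either up or down relative to DMSO; overt cytotoxicity checked by sulforhodamine B staining in parallel wells.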

Measured: AC50

Chain of E-selectin (Homo sapiens) (P16581 whole entry, looked up): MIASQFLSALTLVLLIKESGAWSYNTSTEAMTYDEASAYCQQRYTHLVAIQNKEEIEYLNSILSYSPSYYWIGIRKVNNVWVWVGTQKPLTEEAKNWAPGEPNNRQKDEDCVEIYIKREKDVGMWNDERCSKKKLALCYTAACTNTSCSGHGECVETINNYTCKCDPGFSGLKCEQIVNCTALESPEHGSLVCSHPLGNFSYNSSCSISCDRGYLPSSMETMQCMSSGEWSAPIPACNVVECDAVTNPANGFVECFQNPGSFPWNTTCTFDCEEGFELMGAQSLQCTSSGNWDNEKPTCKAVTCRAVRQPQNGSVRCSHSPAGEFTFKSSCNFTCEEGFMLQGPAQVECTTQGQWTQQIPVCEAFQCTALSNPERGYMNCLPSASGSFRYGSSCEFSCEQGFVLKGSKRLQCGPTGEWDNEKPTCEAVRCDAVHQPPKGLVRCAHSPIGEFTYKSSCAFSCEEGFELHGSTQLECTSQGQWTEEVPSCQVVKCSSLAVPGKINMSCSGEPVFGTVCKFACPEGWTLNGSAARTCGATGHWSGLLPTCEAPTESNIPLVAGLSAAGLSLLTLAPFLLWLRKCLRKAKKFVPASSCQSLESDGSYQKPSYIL
Chain of Tumor necrosis factor (Homo sapiens) (P01375 whole entry, looked up): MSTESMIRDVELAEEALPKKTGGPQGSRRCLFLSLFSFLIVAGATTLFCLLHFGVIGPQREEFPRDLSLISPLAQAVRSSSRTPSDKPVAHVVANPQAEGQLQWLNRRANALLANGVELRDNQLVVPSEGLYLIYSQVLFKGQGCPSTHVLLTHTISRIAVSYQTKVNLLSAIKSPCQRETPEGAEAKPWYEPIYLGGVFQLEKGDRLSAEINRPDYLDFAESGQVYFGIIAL

CC(C)c1ccc(C(C)C)cc1
active: [1] 31.8 µM | [7] 32.1 µM
not listed: [18]
inactive: all other assays above

CC[Si](OC(C)=O)(OC(C)=O)OC(C)=O
inactive: [1] | [3] | [4] | [5] | CD40, CD40 (gene 958) [6] | [7] | [18] | [8] | [9] | [10] | [11] | [12] | [13] | [14] | [15] | CD38, CD38 (gene 952) | CD40, CD40 (gene 958) [16] | CD69, CD69 (gene 969) | [17]
active: CD40, CD40 (gene 958) [6] 0.626 µM

COc1cc(C=O)ccc1OC(=O)C(C)C
not listed: [2] | [18]
inactive: all other assays above

O=C1OC2(c3cc(Br)c(O)c(Br)c3Oc3c2cc(Br)c(O)c3Br)c2c(Cl)c(Cl)c(Cl)c(Cl)c21
active: [1] 1.6 µM | [2] 0.979 µM | [4] 3.53 µM | [5] 3.89 µM | CD40, CD40 (gene 958) [6] 4.27 µM | [7] 5.71 µM | [8] 3.6 µM | [9] 3.73 µM | [10] 4.59 µM | [11] 3.33 µM | [12] 5.42 µM | [13] 8.77 µM | [15] 5.55 µM | CD38, CD38 (gene 952) 5.04 µM | CD40, CD40 (gene 958) [16] 6.57 µM | CD69, CD69 (gene 969) 6.39 µM | [17] 5.24 µM
inactive: [14]

C=CCOC(=O)CCC1CCCCC1
inactive: [1] | [3] | [4] | [5] | CD40, CD40 (gene 958) [6] | [7] | [8] | [9] | [10] | [11] | [12] | [13] | [14] | [15] | CD38, CD38 (gene 952) | CD40, CD40 (gene 958) [16] | CD69, CD69 (gene 969) | [17]
active: [13] 1.01 µM

OC[C@H]1O[C@H](O[C@]2(CCl)O[C@H](CCl)[C@@H](O)[C@@H]2O)[C@H](O)[C@@H](O)[C@H]1Cl
not listed: [2] | [18]
inactive: all other assays above
